The list is not random: actives were taken first. Their share in the collection is about 6%.
D1 antag: Antagonist of Human D 1 Dopamine Receptor: qHTS; D(1A) dopamine receptor (Homo sapiens), P21728; 360,000 tested, 3.2% active; HEK293 TREx D1 cells, calcium flux, dopamine EC80; active compounds read low; activity change, negative = inhibition, % at 10 µM; in the data active means activity change below about -30%; further: on the % scale 0 is the no-effect control and ±100 the full control effect
Target sequence (P21728 whole entry, looked up): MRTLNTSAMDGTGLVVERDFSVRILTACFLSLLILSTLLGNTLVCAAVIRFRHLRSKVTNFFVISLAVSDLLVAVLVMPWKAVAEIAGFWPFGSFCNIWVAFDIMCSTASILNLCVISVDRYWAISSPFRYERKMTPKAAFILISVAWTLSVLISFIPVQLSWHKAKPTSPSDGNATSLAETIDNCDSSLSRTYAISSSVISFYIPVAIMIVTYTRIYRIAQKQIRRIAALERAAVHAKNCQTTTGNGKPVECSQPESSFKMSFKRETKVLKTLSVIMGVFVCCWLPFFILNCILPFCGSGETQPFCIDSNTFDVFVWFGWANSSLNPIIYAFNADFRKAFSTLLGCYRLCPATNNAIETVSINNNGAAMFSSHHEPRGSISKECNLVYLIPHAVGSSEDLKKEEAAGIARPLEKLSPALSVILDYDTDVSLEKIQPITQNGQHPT
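Tetracycline-induced HEK293 Trex D1 cells, force-coupled to calcium, dye-loaded; compounds added and read 180 s, then EC80 dopamine added and calcium flux tracked kinetically another 180 s.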
D3 ag: qHTS of D3 Dopamine Receptor Agonist: qHTS; D3R DiscoveRx beta-arrestin cells, luminescence, 90 min; max activation, %; 410,000 tested, 0.58% active; in the data active means max activation above about 30%; further: 0% is about no effect
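Agonist mode: compounds and dopamine controls were applied to plated cells for 90 min at 37 degrees C after an overnight attachment at 1500 cells/well. Luminescent read-out followed 30 - 60 minutes at room temperature with DiscoveRx detection reagent.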
D3 antag: qHTS of D3 Dopamine Receptor Antagonist: qHTS; 360,000 tested, 2.5% active; max response, negative = inhibition, %; D3R cells, DiscoveRx beta-arrestin luminescence, antagonist mode; active compounds read low; in the data active means max response below about -50%; inconclusive means no clear call, values can overlap the other calls; further: on the % scale 0 is the no-effect control and ±100 the full control effect
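Cells expressing the human receptor were seeded at 1500 cells/well, incubated overnight at 37 degrees C in 5% CO2, then exposed to library compounds with dopamine controls for 90 minutes at 37 degrees C before luminescent detection.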
D1 potentiator: Potentiators of Human D1 Dopamine Receptor: qHTS | potentiation, % at 10 µM | 360,000 tested, 0.036% active | D(1A) dopamine receptor (Homo sapiens), P21728 | AID 504651, 2011 | HEK293 TREx D1 cells, calcium flux, dopamine EC20 potentiation; in the data active means potentiation above about 30%; further: 0% is about no effect
D1 agonist: Allosteric Agonists of the Human D1 Dopamine Receptor: qHTS. HEK293 T-REx D1 cells, calcium flux, agonist mode. 360,000 tested, 1% active. activation, % at 2 µM; in the data active means activation above about 30%; further: 0% is about no effect
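Tetracycline-induced HEK293 TREx D1 cells, force-coupled to calcium signalling, were dye-loaded with a no-wash calcium kit. Compound was pin-added after a 10 s baseline. Fluorescence was read kinetically at 1 cycle/s for 180 s, with calcium rises flagged as agonism.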
* marks the source's active call; other numbers are inactive results.

CCc1ccc(N2CCn3c2nc2c3c(=O)n(Cc3c(F)cccc3Cl)c(=O)n2C)cc1 was read as D1 antag -21, D3 ag 1, D1 potentiator -2 and D1 agonist 6.
`O=C(CSc1ccc(Cl)cc1)N/N=C/c1ccc([N+](=O)[O-])o1` gave D1 antag -34*, D3 ag 0, D3 antag -9, D1 potentiator -11 and D1 agonist 9.
COc1ccccc1C1C(C#N)=C(N)Oc2c1oc(CO)cc2=O (centres undefined) was read as D1 antag -7, D3 ag 3, D3 antag -25, D1 potentiator -2 and D1 agonist 0.
For CN(C)C=Nc1nonc1-c1ccccc1 the results were D1 antag 5, D3 ag 6, D3 antag 6, D1 potentiator -2 and D1 agonist 2.
CC(C)c1ccc(S(=O)(=O)/N=C2/C=C(Sc3ncn[nH]3)C(=O)c3ccccc32)cc1 was read as D1 antag -5, D3 ag -6, D3 antag -75*, D1 potentiator 8 and D1 agonist 0.
For O=C(CC1N=C2c3ccccc3N=C(SCc3ccc(Cl)cc3)N2C1=O)NCCc1ccccc1 (centres undefined) the results were D1 antag 18, D3 ag -9, D1 potentiator -5 and D1 agonist 3.
Cc1ccccc1-n1c(=O)c2c3c(sc2n2cnnc12)CCCC3 was read as D1 antag -10, D3 ag -10, D1 potentiator -3 and D1 agonist 1.
`COc1ccccc1N1CCN(CCCCCCOc2ccc(F)cc2)CC1` gave D1 antag -45*, D3 ag -5, D3 antag -52*, D1 potentiator -21 and D1 agonist 8.
`C=CCN(C/C(=N\O)c1sc(C(=O)OCC)nc1C)c1cccc(Br)c1` gave D3 ag 63* and D3 antag 4.
Screening COC(=O)c1ccc(CN2CCCC(C(=O)c3cc(F)ccc3OC)C2)cc1 (centres undefined) returned D1 antag 2, D3 ag -17, D3 antag -95*, D1 potentiator -3 and D1 agonist 4.
Screening CCOC(=O)[C@H]1[C@H]2COc3ccc(OC)cc3[C@@H]2N2C(=O)c3cc(OC)ccc3NC(=O)[C@@]12C returned D1 antag -3, D3 ag 5, D3 antag 0, D1 potentiator -3 and D1 agonist 1.
`N/C(Cc1nc(-c2ccc(Br)cc2)cs1)=N\O` gave D1 antag -47*, D3 ag 3, D3 antag -14, D1 potentiator 7 and D1 agonist 2.
O=c1oc2ccccc2cc1-c1nc(-c2ccccc2)no1 was read as D1 antag 3, D3 ag 3, D3 antag -10, D1 potentiator -4 and D1 agonist 2.
`O=C(COC(=O)/C=C/c1ccc(C(F)(F)F)cc1)NC1CCCC1` gave D1 antag -49*, D3 ag 1, D3 antag 1, D1 potentiator -8 and D1 agonist 5.
Screening CC(C)(C)n1nnnc1C(c1cccnc1)N1CCN(c2ccccn2)CC1 (centres undefined) returned D1 antag -60*, D3 ag 2, D3 antag -8, D1 potentiator -3 and D1 agonist 31*.
`Cc1ccc(C(=O)/C=C/c2cn(CC(O)CN3CCOCC3)c3ccccc23)cc1` (centres undefined) gave D1 antag 17, D3 ag 3, D3 antag -1, D1 potentiator -11 and D1 agonist 2.
